The text below walks through data of PubChem BioAssay (NCATS).

Results filed as inconclusive are left out. The source made the active and inactive calls. Unless noted, the call rests on the fitted dose curve; in most records, active means well fitted curve in either direction with a large enough effect (not every such curve was filed as active); inconclusive means small, poorly fitted or top-dose-only effect, or another doubt; inactive means flat fitted curve, though single readings scatter. Where only a bound is given, the exact number is not on record here.

In test [1] the target is Lysosomal acid glucosylceramidase (Homo sapiens) (UniProt P04062). The test can be described thus: Glucocerebrosidase-p2 (AID 348; in the data active means potency below about 10 µM; further: potency means the concentration at half of the fitted maximal effect). Particulars: purified GBA, blue fluorogenic substrate, 40 min. The essentials: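 Compounds titrated from 0.6 nM upwards against 0.2 nM enzyme in pH 5.9 citric acid/KH2PO4, taurocholate, tween-20; blue fluorogenic substrate 80 uM, 40 min room temperature, stopped and read Ex 365/Em 440 for AC50.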

A short description of test [2]: AP1 Signaling Pathway (AID 357).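 Further: ME-180 reporter cells stimulated with EGF at its EC50 level; on the % scale 0 is the no-effect control and ±100 the full control effect.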 Particulars: ME-180 AP-1-bla reporter, EGF-induced, beta-lactamase ratio, 5 h; at 7.69 µM (top of the series) unless noted. In short, it runs like this:
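Beta-lactamase reporter under AP-1 response element, ME-180 background. Stimulus: EC50 EGF. Compound exposure 5 h, 37 °C. Detection: CCF4, 2.5 h RT, 460/530 nm. Values: AC50 from titration.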

Test [3] is described as follows: NFAT Signaling Pathway (AID 444).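 Further: carbachol stimulus at about its EC50 of 1 µM final; on the % scale 0 is the no-effect control and ±100 the full control effect.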 The note with it: Jurkat NFAT-bla M1, carbachol, beta-lactamase ratio, 5 h; at 7.69 µM (top of the series) unless noted. The essentials: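 Read-out: CCF4 FRET ratio (460 nm/530 nm) after 1 h RT dye loading, used for %activity and AC50 from titration series. Cells: Jurkat NFAT-β-lactamase/M1 line, treated with compound plus 1 uM carbachol for 5 h, 37 °C.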

The nature of test [4]: Stat Signaling Pathway (AID 446).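 Further: ME-180 cervical cancer cells given 40 pM IL-6 alongside compound; SIE-controlled beta-lactamase reporter measured as 460/530 nm FRET emission ratio; on the % scale 0 is the no-effect control and ±100 the full control effect.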 The note with it: ME-180 SIE beta-lactamase reporter, IL-6 stimulated, 5 h; at 7.69 µM (top of the series) unless noted. The essentials: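 ME-180 cells carrying a SIE-driven beta-lactamase reporter are stimulated with 40 pM IL-6 for 5 h at 37C in the presence of compound. The 460/530 nm FRET substrate ratio is read after 2.5 h at RT. Data are normalised to 300 pM IL-6 and to 125 nM JAK inhibitor controls.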

The target of test [5] is Glucocorticoid receptor (Homo sapiens) (UniProt P04150). The test can be described thus: GR-EFC Redistribution (AID 451; calls by dose curve; further: potency means the concentration at half of the fitted maximal effect). The note with it: CHO-K1 GR-EFC translocation, beta-gal luminescence, 2 h. The essentials:
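Translocation of GR-ED fusion to nuclear EA restores b-gal, read by luminescence after 1 h room-temperature detection. Engineered CHO-K1 biosensor cells, 1,000/well, exposed 2 h at 37 C to titrations up to 46 uM final.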

Test [6] has as its target Mitogen-activated protein kinase 10 (Mus musculus) (UniProt Q61831). The test can be described thus: JNK3 AlphaScreen Assay (AID 530).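 Further: kinase came from lysate of stimulated human HepG2 cells; signal reports phosphorylation of biotinylated GST-cJun 1-79 at Ser73 with 10 µM ATP; on the % scale 0 is the no-effect control and ±100 the full control effect.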 The note with it: JNK3 lysate, c-Jun phosphorylation; series mostly up to 57.1 µM. In short, it runs like this:
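Compound titrations were preincubated 15 minutes at room temperature with substrate, antibody and pre-activated JNK3-containing HepG2 lysate. Reactions were started with 10 uM ATP and stopped with EDTA-containing bead buffer for AlphaScreen detection.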
For orientation: Alpha assays give light when donor and acceptor beads are brought close together.

Test [7] deals with 3',5'-cyclic-AMP phosphodiesterase 4B (Homo sapiens) (UniProt Q07343). The test can be described thus: qHTS Assay for Inhibitors of PDE-IV (AID 607; active means well fitted activation curve with a large enough effect in the main read-out, with a control signal flat, not every such curve was filed as active; further: % of control where 0% means no effect). The note with it: HEK293 ACTOne CNG channel cells, membrane potential fluorescence; series mostly up to 22.9 µM. In short, it runs like this:
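HEK293 ACTOne cells with CNG channel (1000/well), endogenous PDE4; membrane potential dye, compounds up to 22.9 uM final. Fluorescence Ex 535/Em 590; RO 20-1724 (100 uM final) as reference.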
A general note: qHTS replaces the single test concentration by a dilution series.

Test [8] in a line: qHTS Assay for Lipid Storage Modulators (AID 1519; calls by dose curve). The note with it: Drosophila S3 cells, BODIPY lipid droplet/cell ratio, laser cytometry, cells loaded with oleic acid; for activity change, negative = inhibition: at 57.5 µM (top of the series). In short, it runs like this: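 Cells seeded at 5,000 per well were treated with compounds over a concentration series and loaded with oleic acid (400 uM, as added). Lipid droplet fluorescence (488 nm excitation, 500-530 nm channel) was read by laser-scanning cytometry and normalized to 20 uM Triacsin C.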

The nature of test [9]: Primary qHTS for small molecule stabilizers of the endoplasmic reticulum resident proteome: Secreted ER Calcium Modulated Protein (SERCaMP) assay (AID 1508630; active means well fitted inhibition curve with a large enough effect; further: on the % scale 0 is the no-effect control and ±100 the full control effect). Particulars: SH-SY5Y GLuc-SERCaMP (Gaussia luciferase released on ER calcium loss) secretion, thapsigargin, luminescence; series mostly up to 38.4 µM. The essentials: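 GLuc-SERCaMP-expressing SH-SY5Y cells, pretreated 16 h with compound, are challenged with thapsigargin to empty ER calcium stores; after 4 h, coelenterazine is added directly to the medium and luminescence is imaged.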

The mark [10] stands for this setting: measured here: cell count channel max response.
Setting [11] is: measured here: lipid channel max response.

Chain of Lysosomal acid glucosylceramidase (Homo sapiens) (P04062 whole entry, looked up): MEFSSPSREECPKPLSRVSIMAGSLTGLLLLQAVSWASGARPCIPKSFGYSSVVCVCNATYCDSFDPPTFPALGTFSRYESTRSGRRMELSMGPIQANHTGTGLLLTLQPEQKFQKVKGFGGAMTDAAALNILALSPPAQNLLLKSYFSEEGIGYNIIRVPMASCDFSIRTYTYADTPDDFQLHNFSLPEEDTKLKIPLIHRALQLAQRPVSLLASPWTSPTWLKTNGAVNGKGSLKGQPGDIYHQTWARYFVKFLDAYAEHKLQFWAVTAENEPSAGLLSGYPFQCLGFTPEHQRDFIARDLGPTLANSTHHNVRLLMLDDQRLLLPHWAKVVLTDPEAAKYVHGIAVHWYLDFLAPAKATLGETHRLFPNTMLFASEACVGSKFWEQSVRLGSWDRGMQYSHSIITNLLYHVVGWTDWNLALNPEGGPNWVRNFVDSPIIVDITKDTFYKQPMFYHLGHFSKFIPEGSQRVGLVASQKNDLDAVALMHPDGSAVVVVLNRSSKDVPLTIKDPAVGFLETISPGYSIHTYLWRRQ
Chain of 3',5'-cyclic-AMP phosphodiesterase 4B (Homo sapiens) (Q07343 whole entry, looked up): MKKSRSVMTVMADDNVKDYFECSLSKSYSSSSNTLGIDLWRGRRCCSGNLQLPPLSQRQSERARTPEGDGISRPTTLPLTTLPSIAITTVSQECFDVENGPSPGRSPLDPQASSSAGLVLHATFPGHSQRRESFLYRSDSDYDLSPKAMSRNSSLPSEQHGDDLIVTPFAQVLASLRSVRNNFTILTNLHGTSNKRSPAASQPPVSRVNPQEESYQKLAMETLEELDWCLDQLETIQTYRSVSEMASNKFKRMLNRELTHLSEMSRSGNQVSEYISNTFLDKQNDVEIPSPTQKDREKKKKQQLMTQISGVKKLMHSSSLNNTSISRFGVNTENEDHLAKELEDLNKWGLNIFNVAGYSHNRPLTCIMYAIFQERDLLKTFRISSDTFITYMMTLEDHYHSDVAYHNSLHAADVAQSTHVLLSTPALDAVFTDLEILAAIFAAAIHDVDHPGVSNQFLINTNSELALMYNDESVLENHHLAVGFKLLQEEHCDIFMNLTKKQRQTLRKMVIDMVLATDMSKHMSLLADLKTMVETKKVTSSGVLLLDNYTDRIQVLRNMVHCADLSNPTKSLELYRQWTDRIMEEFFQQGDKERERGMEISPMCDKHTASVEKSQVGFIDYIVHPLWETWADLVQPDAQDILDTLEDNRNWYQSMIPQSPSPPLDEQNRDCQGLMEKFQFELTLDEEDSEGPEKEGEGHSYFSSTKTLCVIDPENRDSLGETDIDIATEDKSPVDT
Chain of Glucocorticoid receptor (Homo sapiens) (P04150 whole entry, looked up, the tested form may be a part): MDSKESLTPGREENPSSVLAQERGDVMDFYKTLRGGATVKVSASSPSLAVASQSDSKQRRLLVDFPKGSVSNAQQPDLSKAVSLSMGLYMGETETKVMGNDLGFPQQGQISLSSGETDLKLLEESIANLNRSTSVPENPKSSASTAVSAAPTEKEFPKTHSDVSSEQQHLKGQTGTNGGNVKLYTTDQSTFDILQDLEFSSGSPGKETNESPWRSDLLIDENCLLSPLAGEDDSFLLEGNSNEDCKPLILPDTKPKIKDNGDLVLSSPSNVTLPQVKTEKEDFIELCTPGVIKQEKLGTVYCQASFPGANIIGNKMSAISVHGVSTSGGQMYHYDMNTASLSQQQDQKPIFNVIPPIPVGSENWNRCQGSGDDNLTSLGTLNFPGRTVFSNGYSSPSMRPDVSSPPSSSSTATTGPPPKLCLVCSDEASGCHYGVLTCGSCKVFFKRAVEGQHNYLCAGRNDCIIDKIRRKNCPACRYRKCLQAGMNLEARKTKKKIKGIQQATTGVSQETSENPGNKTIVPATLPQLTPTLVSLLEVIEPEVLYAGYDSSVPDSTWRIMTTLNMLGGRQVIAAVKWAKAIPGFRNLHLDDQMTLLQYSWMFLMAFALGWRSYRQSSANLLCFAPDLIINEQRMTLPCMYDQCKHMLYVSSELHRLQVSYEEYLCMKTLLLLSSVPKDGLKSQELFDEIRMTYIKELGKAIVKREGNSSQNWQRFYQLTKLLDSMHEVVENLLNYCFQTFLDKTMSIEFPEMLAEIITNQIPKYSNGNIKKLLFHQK

`COCC(=O)N1CCC[C@@]2(CCN(C(=O)Nc3ccccc3)C2)C1`: the Potency in test [1] is > 11.4 µM (inactive); in test [5], > 46 µM (inactive). Also, the values for the activity change, negative = inhibition in test [2], in [3] and in test [8] were -5.16% (inactive), 1.53% (inactive) and 5.08% (inactive), respectively. In [4], the activity, negative = inhibition is -3% (inactive). For the same molecule, the Potency entry in [6] and in test [7] was “inactive” in each case. The figures for the max response in [8] (setting [10]) and in test [8] (setting [11]) were 3.08% and 10.8%, respectively. In addition, in [9], the outcome was inactive.

As for `COc1ccc(NC(=O)N2CC[C@@]3(CCCN(C(=O)c4ccncc4)C3)C2)cc1`, the Potency in [1] is > 11.4 µM (inactive); in test [5], > 46 µM (inactive). Also, the activity change, negative = inhibition in test [2] was -25.1% (inactive); in test [3], 16.8% (inactive); in test [8], 2.47% (inactive). Also, the activity, negative = inhibition in test [4] is 5.11% (inactive). In addition, the Potency result in test [6] and in test [7] was “inactive” throughout. The figures for the max response in test [8] (setting [10]) and in test [8] (setting [11]) were 0.213% and 7.4%, respectively. Besides, the result in test [9] was inactive.

As to `Cc1noc(C)c1C(=O)N1CCC2(CC1)CN(Cc1cc(C(F)(F)F)cc(C(F)(F)F)c1)C2`, the values for the Potency in test [1] and in test [5] were > 11.4 µM (inactive) and > 46 µM (inactive), respectively. In addition, the activity change, negative = inhibition is -7.95% (inactive) in test [2], -16.8% (inactive) in test [3] and -4.32% (inactive) in test [8]. Also, the activity, negative = inhibition in test [4] was -3.94% (inactive). Besides, the Potency result in [6] and in [7] was “inactive” throughout. The results for the max response in test [8] (setting [10]) and in test [8] (setting [11]) were -1.83% and -4.57%, respectively. Besides, the outcome in test [9] was inactive.

On to `c1ccc(-c2cccc(N3CCCC4(CCNCC4)C3)c2)cc1`, for which the values for the Potency in test [1] and in test [5] were > 11.4 µM (inactive) and > 46 µM (inactive), respectively. Also, the activity change, negative = inhibition was 11.2% (inactive) in test [2], -11% (inactive) in [3] and 2.43% (inactive) in [8]. Besides, the activity, negative = inhibition in test [4] was 8.57% (inactive). For the same molecule, the Potency result in test [6] and in test [7] was “inactive” in each case. Further, the max response in [8] (setting [10]) is -2.04%; in test [8] (setting [11]), 1.36%. In test [9], the result was inactive.

Consider `CS(=O)(=O)N1CCC2(CC1)CN(Cc1ccccc1)C2`, for which the figures for the Potency in test [1] and in test [5] were > 11.4 µM (inactive) and > 46 µM (inactive), respectively. The activity change, negative = inhibition was -4.28% (inactive) in [2], -8.71% (inactive) in test [3] and 3.83% (inactive) in test [8]. Also, in test [4], the activity, negative = inhibition is -7.57% (inactive). The Potency result in [6] and in [7] was “inactive” each time. For the same molecule, the max response in [8] (setting [10]) is 6.73%; in [8] (setting [11]), 15%. Moreover, the result in [9] was inactive.

Regarding `COc1ccc(C(=O)N2CCC[C@@]3(CCN(Cc4ccncc4)C3)C2)cc1`, the results for the Potency in test [1] and in test [5] were > 11.4 µM (inactive) and > 46 µM (inactive), respectively. The activity change, negative = inhibition in test [2] was -9.73% (inactive); in [3], 4.96% (inactive); in test [8], 5.81% (inactive). Also, in test [4], the activity, negative = inhibition is 2.52% (inactive). The Potency result in test [6] and in [7] was “inactive” in each case. The max response in test [8] (setting [10]) stood at 16.4%; in test [8] (setting [11]) it was 25.6%. In [9], the outcome was inactive.

For `O=S(=O)(c1ccccc1)N1CCC2(CCN(c3cccc(-c4ccccc4)c3)CC2)CC1`, the Potency in test [1] was > 11.4 µM (inactive); in test [5] it was > 46 µM (inactive). In addition, the activity change, negative = inhibition in [2] is -5.65% (inactive); in [3], -3.11% (inactive); in test [8], 5.8% (inactive). For the same molecule, the activity, negative = inhibition in test [4] was -8.83% (inactive). In addition, the Potency result in [6] and in [7] was “inactive” each time. For the same molecule, the max response stood at 17.8% in [8] (setting [10]) and 24.9% in [8] (setting [11]). Also, in test [9], the result was inactive.
